{"source": "the supplement of paper PMC10338343", "note": "± gives the standard deviation.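 Also: 1 nM active piRISC with 0.1 nM target library at 33 °C single turnover.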", "data": [{"system": "MILI (PIWIL2) piRISC loaded with L1MC piRNA (26 nt)", "test": "pre-steady-state target cleavage rate (min^-1); guide: L1MC piRNA 5'p-UAACUAAAUACUAUGCAAGCUGUAGG; MIWI and MILI are mouse PIWI proteins and EfPiwi is from a freshwater sponge; tags in brackets are library labels; higher = faster piRNA-guided slicing of the target", "conditions": "auxiliary factor: 500 nM mouse GTSF1", "method_in_brief": "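Active affinity-purified piRISC carrying one synthetic guide (1 nM) was mixed with a transcribed, DNA-blocked target RNA library […] in HEPES–potassium acetate buffer at 33 °C for 0–8 or 0–960 min, with or without 500 nM GTSF1 partner protein. Uncleaved targets were then sequenced and normalised to depth and to weakly complementary targets. Three trials were pooled, and k3 was capped at 0.0001 min^-1. A burst-and-steady-state fit was applied to obtain the pre-steady-state cleavage rate.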", "values": [{"sequence": "UCCUGGAUGUCCUUGCAUAGUAUAUACUUA", "pre-steady-state target cleavage rate": "0.00862 ± 0.0049"}, {"sequence": "UCCUGGAACAGCUUGCUAUGUAUUUAGAAA", "pre-steady-state target cleavage rate": "0.00873 ± 0.0046"}, {"sequence": "UCCUGGAUGUCGAUGCAUAGUUUUAAGUUA", "pre-steady-state target cleavage rate": "0.00654 ± 0.0039"}, {"sequence": "UCCUGGUACAGCAAGCAUAGUAUUUUCAAA", "pre-steady-state target cleavage rate": "0.0777 ± 0.022"}, {"sequence": "UCCUGGAUGAGCUUGCAUAGUAUUUUGAUA", "pre-steady-state target cleavage rate": "0.0343 ± 0.014"}, {"sequence": "UCCUGGAUCAGCUUGCAAUCUAUUUAGUAA", "pre-steady-state target cleavage rate": "0.0108 ± 0.0043"}, {"sequence": "UCCUGGAACAGCUUGCAUAGAAUUUACAAA", "pre-steady-state target cleavage rate": "0.0177 ± 0.0082"}, {"sequence": "UCCUCCUACAGCUUGCUAAGUAUUUACAAA", "pre-steady-state target cleavage rate": "0.0519 ± 0.013"}, {"sequence": "UCCUGGAUGUCGAAGCAUAUUAUUUAGUUA", "pre-steady-state target cleavage rate": "0.00703 ± 0.0037"}, {"sequence": "UCCUGGAUCAGCAAGCAUAGUAUUUUCAAA", "pre-steady-state target cleavage rate": "0.024 ± 0.0074"}, {"sequence": "UCCUGGAUGUGCUUGGAUAGUAUUUAGUAA", "pre-steady-state target cleavage rate": "0.117 ± 0.021"}, {"sequence": "UCCUGGAUGACCUUGCAUAGUAUUUUGUUA", "pre-steady-state target cleavage rate": "0.0852 ± 0.023"}, {"sequence": "UCCUGGAUCAGCUUGCAUAGUAUUAUCUAA", "pre-steady-state target cleavage rate": "0.0859 ± 0.021"}, {"sequence": "UCCUGGAUGAGCUUGCAAAGUUUUUAGUUA", "pre-steady-state target cleavage rate": "0.00724 ± 0.004"}, {"sequence": "UCCUGGAUGUGCUUGCAUUGUAUUUACUUA", "pre-steady-state target cleavage rate": "0.0239 ± 0.0082"}, {"sequence": "UCCUGGUACAGCUAGCAUAGUAUUUACAAA", "pre-steady-state target cleavage rate": "0.0365 ± 0.012"}, {"sequence": "UCCUCCUACAGCUUCCAUAGUAAUUAGUUA", "pre-steady-state target cleavage rate": "0.0149 ± 0.0069"}, {"sequence": "UCCUGGAACAGCUUGCAAAGUAUUUUGUUA", "pre-steady-state target cleavage rate": "0.0942 ± 0.021"}, {"sequence": "UCCUGGAUGAGCUUGCAUAGUAUAUACAAA", "pre-steady-state target cleavage rate": "0.00992 ± 0.0056"}, {"sequence": "UCCUGGAUGUGCUACCAUAGUAUUUAGUAA", "pre-steady-state target cleavage rate": "0.0454 ± 0.011"}, {"sequence": "UCCUGGAUGAGCUUGCAUAGUAUAUAGAAA", "pre-steady-state target cleavage rate": "0.00651 ± 0.005"}, {"sequence": "UCCUGGAUGUCGAAGCAUAGUAUUUAGUUC [g2:g16:cont:t1C]", "pre-steady-state target cleavage rate": "0.0284 ± 0.0076"}, {"sequence": "UCCUGGAACAGCUUGCAUAGUAAAAAGAAA", "pre-steady-state target cleavage rate": "0.0185 ± 0.0077"}, {"sequence": "UCCUGGUACAGCUUGCAUAGUAUUUUCAUA", "pre-steady-state target cleavage rate": "0.0352 ± 0.014"}, {"sequence": "UCCUGGAUCAGCUUGCAUAGUUAAAUCAAA [g10:g22:cont:t1A]", "pre-steady-state target cleavage rate": "0.00426 ± 0.0036"}, {"sequence": "UCCUGGAUGUCCUUGCAUUGUAUUUAGUAA", "pre-steady-state target cleavage rate": "0.0421 ± 0.015"}, {"sequence": "UCCUGGAUCAGCUUGCAUAGUUUUUAGAAA", "pre-steady-state target cleavage rate": "0.0202 ± 0.0088"}, {"sequence": "UCCUGGUACAGCUUGCUUAGUAUUUAGAAA", "pre-steady-state target cleavage rate": "0.0808 ± 0.021"}, {"sequence": "UCCUGGAUGUCCUAGCAUACUAUUUAGUUA", "pre-steady-state target cleavage rate": "0.0115 ± 0.0063"}, {"sequence": "UCCUCGUACAGCUUGCAUAGUAUUUUCAAA", "pre-steady-state target cleavage rate": "0.0759 ± 0.02"}, {"sequence": "UCCUCCUACAGCUUGGUUAGUAUUUACAAA", "pre-steady-state target cleavage rate": "0.0445 ± 0.012"}, {"sequence": "UCCUCCUACAGCUUCCAUAGUUUUUAGUUA", "pre-steady-state target cleavage rate": "0.0195 ± 0.0081"}, {"sequence": "UCCUGGUACUCCUUGCAUAGUAUUUAGUUA", "pre-steady-state target cleavage rate": "0.217 ± 0.046"}]}]}
